HSF1 inhib: HSF1 inhibition. 0.77% of 300,000 active. NIH3T3-HGL HSE-luciferase, MG132-induced, luminescence 8 h; hits give low values. activity change, negative = inhibition, % at 7.5 µM (by protocol);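 active means more than half of replicate wells show activity change below -50%, luminescence cut by over half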;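 further: luciferase reports HSF-1 transcriptional activity via heat shock element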
PPC-1+TRAIL kill: kills PPC-1 cancer cells in the presence of TRAIL. 0.41% of 220,000 active. cell killing (% activity), % at 4 µM or 5 µM. AID 1443. PPC-1 cells + TRAIL, ATPLite viability luminescence;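 active means cell killing above 50% in the first pass at 4 µM, then a duplicate retest at 5 µM averaging 50% or more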
STAT1 inh: inhibitors of IFN-gamma induced STAT1 signaling; NIH 3T3 STAT1-luciferase reporter, luminescence; inhibition, % at 5.5 µM; 0.35% of 200,000 active;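 active means inhibition above a set limit, the mean inhibition across all tested compounds plus 3 SD, cut at about 34% in these data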
STAT3 blocker: STAT3 signaling inhibition. U3A cells, IL-6 STAT3-luciferase reporter, luminescence; host cell line lacks STAT1. inhibition, % at 5.5 µM. 0.89% of 190,000 active. AID 862;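 active means inhibition above the mean inhibition across all screened compounds plus 3 SD, cut at about 44% in these data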
HSP90 inh: blocks HSP90-mediated luciferase refolding in reticulocyte lysate; 0.91% of 290,000 active; Rabbit reticulocyte lysate, luciferase refolding luminescence, 3 h; inhibition, % at 5.6 µM;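 active means inhibition above the screen-wide mean plus 3 SD, computed separately per campaign, cut at about 16% in these data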;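 further: inhibitors lower the luminescence because luciferase stays unfolded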
C8 TRAIL sens: sensitizes caspase-8 expressing cells to TRAIL. NB7+C8 cells + TRAIL, ATPlite viability luminescence. 1% of 360,000 active. inhibition (viability loss, TRAIL sensitization), % at 10 µM;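 active means compounds causing at least 50% loss of cell viability in the single-dose screen, relative to plate controls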
PPC-1 tox: kills PPC-1 cells. shares compounds with PPC-1+TRAIL kill. PPC-1 viability, ATPlite luminescence, overnight. cytotoxicity, % at 5 µM. 50% of 1,200 active;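 active means reconfirmed compounds whose average cytotoxicity reaches 50% or more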
A number is an active result; 0 = inactive; - = not tested or not shown. Rows were chosen to be rich in hits. Some 2.4% of all compounds tested hit in one or more screens of this group.

SMILES | HSF1 inhib | PPC-1+TRAIL kill | STAT1 inh | STAT3 blocker | HSP90 inh | C8 TRAIL sens | PPC-1 tox
COc1ccc(-c2cc(=O)[nH]c(=O)[nH]2)cc1 | 0 | 0 | 0 | 0 | 0 | 0 | -
CC(=O)Nc1ccc(CN(C)c2c(C)nc3ccc(C(=O)NCCCN4CCCC4=O)cn23)cc1 | - | - | - | - | - | 0 | -
O=C(CN1C(=O)COc2ccccc21)Nc1ccccc1F | 0 | - | - | - | 0 | 0 | -
Cc1ccc(S(=O)(=O)NCCC(=O)N2CCN(S(=O)(=O)c3cccc(F)c3)CC2)cc1C | 0 | - | - | - | - | 0 | -
COc1ccc(-c2cc(C(=O)OCC(=O)NC3CC3)c3ccccc3n2)cc1 | - | - | - | - | - | 0 | -
C(=N\Nc1nc2ccccc2[nH]1)/c1cccc2cccnc12 | 0 | 53.2 | - | - | 0 | 0 | 51.8
O=C(NCc1cccnc1)c1ccc(-c2ccc(Cl)cc2)o1 | 0 | 0 | 0 | 0 | 0 | 0 | -
C[C@H]1CN([C@@H](C)CO)C(=O)CCCn2nncc2CO[C@H]1CN(C)S(=O)(=O)c1ccc(C#N)cc1 | - | - | - | - | - | 0 | -
C=CCn1c(N)cc(=O)nc1SC(C)C(=O)Nc1cccc2ccccc12 (stereo not given) | - | 0 | 0 | 0 | 0 | 0 | 0
O=C(Nc1ccccn1)c1sc2cccc(F)c2c1Cl | - | 81.4 | 0 | 0 | 0 | 81.3 | 82.6
CCOC(=O)CSc1nc(-c2ccncc2)ccc1C#N | 0 | 0 | 0 | 0 | 0 | 50.7 | 0
Oc1ccccc1N=Nc1ccccc1O | 0 | 0 | 0 | 0 | 0 | 0 | 0
CCc1ccc(-c2ccc(SCC(=O)Nc3nnc(C)s3)nn2)cc1 | 0 | 73.6 | 0 | 0 | 0 | 75.5 | 70.9
Cc1ccccc1NC(=O)Cc1cn(C)c2ccccc12 | 0 | 0 | 0 | 0 | 0 | 0 | 0
COc1ccc(C2=NN(C(=O)COc3ncnc4ccccc34)C(c3ccco3)C2)cc1 (stereo not given) | 0 | 0 | 0 | 0 | 0 | 0 | -
CC(C)CO/C(=N/S(=O)(=O)c1ccccc1)c1ccccc1 | 0 | 0 | 0 | 0 | 0 | 0 | 0
Cc1cccc(S(=O)(=O)N[C@@H]2CC[C@@H](CCNS(=O)(=O)c3ccccc3F)O[C@@H]2CO)c1 | - | - | - | - | - | 0 | -
N#CC(C#N)c1ccnc2ccccc12 | - | - | - | - | - | 0 | -
COC(=O)C1=CN(c2ccc(C(C)(C)C)cc2)C(N)=C(C#N)C1c1cccc2ccccc12 (stereo not given) | - | - | - | - | - | 0 | -
O=C(N/N=C/c1cccc2cccnc12)c1ccccc1O | 0 | 0 | - | - | 0 | 0 | 0
Brc1ccc(OCCN2CCOCC2)cc1 | 0 | - | - | - | 0 | 0 | -
CCOC(=O)CNC(=O)CSc1nnc(NC(=O)c2ccc(C)cc2)s1 | 0 | 91.8 | 59.1 | 72.4 | 0 | 88.1 | 91.8
COC(=O)[C@@]12C[C@@H](CC(=O)NCCC(C)C)C(=O)N(Cc3ccccc3)C1=CCC(C)(C)C2 | - | - | - | - | - | 0 | -
Cc1cc(Cl)n2nc(C)c(-c3ccc(Cl)cc3)c2n1 | - | 54.4 | 0 | 0 | 0 | 0 | 0
Cc1ccc(S(=O)(=O)N2C3CCCCC3O[C@H]2CC(=O)OCc2ccccc2)cc1 (stereo not given in full) | - | - | - | - | - | 0 | -
SMILES | HSF1 inhib | PPC-1+TRAIL kill | STAT1 inh | STAT3 blocker | HSP90 inh | C8 TRAIL sens | PPC-1 tox
COc1ccc(OCC(=O)N/N=C/C=C/c2ccccc2)cc1 | 0 | 0 | 0 | 0 | 0 | 54.5 | 0
CCOc1ccc(-c2nc(C)c(C(C)=O)n2O)cc1 | 0 | 0 | 0 | 0 | 0 | 0 | 0
CN(C)C(CNC(=O)C1CCN(S(=O)(=O)c2cc(Cl)ccc2Cl)CC1)Cc1ccccc1 (stereo not given) | - | - | - | - | - | 0 | -
CN1CCN(CC(O)COc2ccc(Cl)cc2)CC1 (stereo not given) | 0 | 0 | 0 | 0 | 0 | 0 | 0
Cc1cccc(/C=C2/Sc3ccc(C(=O)NCCN4CCCC4)cc3NC2=O)c1 | 0 | - | - | - | 0 | 0 | -
CCOc1ccc(-c2ccc(SCC(=O)Nc3nnc(C)s3)nn2)cc1 | 0 | 73.5 | 0 | 0 | 0 | 62.4 | 74.7
O=C1CCCCC1(c1ccccc1)c1ccccc1 | - | - | - | - | - | 0 | -
COc1ccc(CCCN2CCC(CN3C(=S)NC[C@@H]3Cc3ccccc3)CC2)cc1OC | - | - | - | - | - | 0 | -
CC(=O)Nc1ccc(NC(=O)Cn2cc3c(n2)CCCC3)cc1 | 0 | 0 | 0 | 0 | 0 | 0 | 0
CCS/C(N)=N/N=C/c1cc(C)ccc1O | 0 | 62.2 | 0 | 0 | 0 | 72.2 | 63.5
C[C@@H]1COc2cc(N3CCC[C@@H]3CO)ccc2S(=O)(=O)N1 | - | - | - | - | - | 0 | -
CCOc1ccc(CCNC(=O)c2nn(C)c3c2CS(=O)(=O)c2ccccc2-3)cc1OCC | 0 | - | - | - | 0 | 0 | -
C=CCNc1nc2c(c(=O)n(C)c(=O)n2C)n1CC | 0 | 0 | 0 | 0 | 0 | 0 | -
Cc1c(NS(=O)(=O)c2cc(C(=O)NCc3cccc(Cl)c3)ccc2Cl)c(=O)n(-c2ccccc2)n1C | - | - | - | - | - | 0 | -
O=C(NCCc1ccccc1)c1ccc(NC(=O)C2CCC2)cc1 | - | - | - | - | - | 0 | -
c1ccc(-c2cc(-c3nnco3)c3ccccc3n2)nc1 | 0 | 0 | 0 | 0 | 0 | 0 | -
CC(=O)N1CCN(C(=O)OC2CC3CC2[C@H]2CCCCN2C3=O)CC1 (stereo not given in full) | - | - | - | - | - | 0 | -
O=C1C(c2cc(=O)c3ccccc3[nH]2)=C(O)c2ccccc21 | 0 | 55.6 | 0 | 0 | 0 | 69.9 | 52.9
O=C(NCCc1ccccc1F)C(=O)Nc1nccs1 | 0 | 0 | 0 | 0 | 0 | 0 | 0
Cc1cccc(/C=C2\CCC(=C3SCCCS3)C2=O)c1 | 0 | 77.8 | 0 | 0 | 0 | 82.0 | 80.3
Cc1cccc(C)c1NC(=O)C1(C)CSCC(=O)N1Cc1cccc(C(F)(F)F)c1 (stereo not given) | - | - | - | - | - | 0 | -
CCC(O)c1cnc(OCc2ccccc2)nc1OCc1ccccc1 (stereo not given) | - | - | - | - | - | 0 | -
COc1cc(-c2[nH]nc3c2C(c2ccoc2)C(C#N)=C(N)O3)cc(OC)c1OC (stereo not given) | - | 0 | 0 | 0 | 0 | 0 | 0
C/C(Cn1nnc([N+](=O)[O-])n1)=N\NC(=O)c1ccc(Cl)c(Cl)c1 | 0 | 0 | 0 | 0 | 0 | 0 | -
CCc1ccc(-c2ccc(SCC(=O)NCC3CCCO3)nn2)cc1 (stereo not given) | 0 | 0 | 0 | 0 | 0 | 59.0 | 0
SMILES | HSF1 inhib | PPC-1+TRAIL kill | STAT1 inh | STAT3 blocker | HSP90 inh | C8 TRAIL sens | PPC-1 tox
C/C(=N\NC(=O)COc1ccc(C(C)(C)C)cc1)c1cc2ccccc2o1 | 0 | 76.8 | 0 | 0 | 0 | 84.2 | 76.7
CCO[C@H]1C[C@@H](c2ccc(CC)cc2)N(S(=O)(=O)c2ccc(C)cc2)C2CC(c3ccc(CC)cc3)N(S(=O)(=O)c3ccc(C)cc3)CC21 (stereo not given in full) | - | - | - | - | - | 0 | -
COc1ccc(-c2cc3c(nn2)-c2ccccc2C3=O)cc1 | 0 | 89.3 | 62.1 | 91.8 | 0 | 87.0 | 88.9
CC(C)(C)c1nc2scc(-c3ccc(Cl)cc3)c2c(=O)o1 | 0 | 0 | 0 | 0 | 0 | 0 | 0
COc1ccccc1-c1nn2c(=O)cc(C)nc2s1 | 0 | 0 | 0 | 0 | 0 | 0 | -
COc1cccc(Nc2ncnc3ccccc23)c1 | 0 | 0 | 0 | 0 | 0 | 0 | -
CCC(CC)C(C(=O)NCc1ccccc1)N1CCN(c2cccc(C)c2C)CC1 (stereo not given) | - | - | - | - | - | 0 | -
